Measured values as given in the supplement of paper PMC12067926.
Values without a mark were called inactive.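 How the source made its calls: active = growth AUC significantly below the DMSO wells by Dunnett test; inactive = the rest.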

Key:
Assay in all cases: relative growth (AUC of 72 h growth curve relative to DMSO control, dAUC) (ratio); higher = more growth (less inhibition), active = hit call of the paper
Settings in all cases: 20 µM
[1] = tested on: Prolinoborus 1 (Prolinoborus fasciculus)
Method in brief: (§1)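 Whole sediment communities and bacterial isolates from Icelandic stream sediments and Silwood Park soil were brought to carrying capacity in Luria–Bertani medium. They were then diluted 1:100 into 96-well plates with each chemical at 20 µM in 1% DMSO, and A600 was recorded every hour for 72 h. The area under each growth curve, integrated by spline, was averaged across three biological replicates. This figure, divided by the mean of the DMSO controls, gives relative growth (dAUC).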

[2] = tested on: Pseudomonas 1 (Pseudomonas baetica)
Method in brief: as §1

[3] = tested on: Pseudomonas 2 (Pseudomonas vancouverensis)
Method in brief: as §1

[4] = tested on: Pseudomonas 3 (Pseudomonas mandelii)
Method in brief: as §1

[5] = tested on: Pseudomonas 4 (Pseudomonas peli)
Method in brief: as §1

[6] = tested on: Pseudomonas 5 (Pseudomonas baetica)
Method in brief: as §1

[7] = tested on: Pseudomonas 6 (Pseudomonas sp.)
Method in brief: as §1

[8] = tested on: Rhizobium 1 (Rhizobium herbae)
Method in brief: as §1

[9] = tested on: Serratia 1 (Serratia sp. 2015-2462-01)
Method in brief: as §1

[10] = tested on: Sphingomonas 2 (Sphingomonas sp.)
Method in brief: as §1

Structure (SMILES) | relative growth [1] | relative growth [2] | relative growth [3] | relative growth [4] | relative growth [5] | relative growth [6] | relative growth [7] | relative growth [8] | relative growth [9] | relative growth [10]
CS(=O)(=O)c1ccc(C(=O)C2C(=O)CCCC2=O)c([N+](=O)[O-])c1 | 0.983 | 1.06 | 1.02 | 1.03 | 1.05 | 0.998 | 0.96 | 1.15 | 1 | 1.1
CCNc1nc(Cl)nc(NC(C)C)n1 | 0.944 | 0.917 | 0.95 | 0.996 | 0.956 | 1.01 | 0.945 | 0.995 | 0.928 | 1.02
CNC(=O)/C=C(\C)OP(=O)(OC)OC | 0.971 | 1.05 | 0.988 | 1.03 | 0.964 | 0.96 | 0.989 | 1.09 | 0.937 | 0.926
O=C(NC(=O)c1c(F)cccc1F)Nc1ccc(OC(F)(F)C(F)OC(F)(F)F)c(Cl)c1 (stereo not given) | 0.988 | 1.02 | 1.01 | 0.99 | 0.961 | 0.966 | 0.98 | 0.952 | 0.995 | 1.11
CCCCN(CCCC)SN(C)C(=O)Oc1cccc2c1OC(C)(C)C2 | 0.949 | 0.618 (active) | 1.03 | 1.07 | 1.01 | 1.03 | 1.18 | 0.946 | 0.977 | 0.798
CC(C)N(C)S(=O)(=O)NC(=O)c1cc(-n2c(=O)cc(C(F)(F)F)n(C)c2=O)c(F)cc1Cl | 0.979 | 1.01 | 1.02 | 1.04 | 1.02 | 1.06 | 1.07 | 1.05 | 0.977 | 1.07
N#CC(CCc1ccc(Cl)cc1)(Cn1cncn1)c1ccccc1 (stereo not given) | 0.902 | 0.999 | 0.921 | 0.992 | 0.934 | 0.932 | 0.909 | 0.947 | 0.921 | 1.08
C[C@@H]1[C@@H](c2ccc(Cl)cc2)SC(=O)N1C(=O)NC1CCCCC1 | 0.994 | 0.933 | 0.976 | 1.02 | 1 | 1.05 | 1.13 | 0.964 | 1 | 0.987
CC(C)(C)[C@@H](O)[C@H](Oc1ccc(Cl)cc1)n1cncn1 | 1.02 | 0.598 (active) | 0.991 | 0.991 | 0.989 | 0.963 | 0.953 | 1.05 | 1.02 | 1.08
CC(C)NC(=O)N1CC(=O)N(c2cc(Cl)cc(Cl)c2)C1=O | 0.949 | 0.913 | 0.94 | 0.906 | 0.923 | 0.954 | 0.864 | 1.03 | 0.982 | 0.971
CNC(=O)Oc1cccc2ccccc12 | 1 | 0.973 | 1.04 | 0.996 | 1.01 | 1.04 | 1.12 | 0.906 | 0.932 | 0.986
CCOP(=S)(OCC)Oc1cc(C)nc(C(C)C)n1 | 0.91 | 0.877 | 1.01 | 1.04 | 0.919 | 0.98 | 1.12 | 0.904 | 0.958 | 0.988
CNC(=O)c1cc(Cl)cc(C)c1NC(=O)c1cc(Br)nn1-c1ncccc1Cl | 0.997 | 0.975 | 0.996 | 0.958 | 1.01 | 0.958 | 0.922 | 0.944 | 1.04 | 1.06
Cc1cc(C(C#N)c2ccc(Cl)cc2)c(Cl)cc1NC(=O)c1cc(I)cc(I)c1O (stereo not given) | 0.673 (active) | 0.846 | 0.757 (active) | 0.822 (active) | 0.883 | 0.844 (active) | 0.857 | 0.478 | 0.825 (active) | 0.0325 (active)
COP(N)(=O)SC (stereo not given) | 0.972 | 1.04 | 0.982 | 1.06 | 0.995 | 1.1 | 1.06 | 0.973 | 0.965 | 0.675
CCNC(=O)NC(=O)/C(C#N)=N/OC | 0.954 | 0.924 | 0.96 | 0.993 | 0.981 | 0.986 | 1.03 | 1.06 | 1 | 0.919
C/C(=N\C#N)N(C)Cc1ccc(Cl)nc1 | 0.963 | 0.967 | 1 | 0.987 | 0.991 | 1.03 | 0.981 | 1.11 | 0.976 | 1.03
COP(=S)(OC)SCN1C(=O)c2ccccc2C1=O | 1.08 | 0.986 | 0.981 | 0.971 | 0.962 | 1.03 | 1.12 | 0.943 | 0.972 | 1.01
O=C1C2(Cl)C3(Cl)C4(Cl)C(Cl)(Cl)C5(Cl)C3(Cl)C1(Cl)C5(Cl)C24Cl (stereo not given) | 0.943 | 1.01 | 0.962 | 0.955 | 0.934 | 1.07 | 1.14 | 0.292 (active) | 0.909 | 0.382 (active)
CCOC(=O)OC1=C(c2cc(C)ccc2C)C(=O)N[C@]12CC[C@@H](OC)CC2 | 1 | 1.11 | 0.998 | 1.02 | 1.02 | 0.981 | 1.09 | 0.952 | 0.987 | 1.04
COC(=O)NC(=S)Nc1ccccc1NC(=S)NC(=O)OC | 0.975 | 1.04 | 0.969 | 0.99 | 0.95 | 1.06 | 1.14 | 0.959 | 0.987 | 1.01
CS(=O)(=O)NC(=O)c1cc(Oc2ccc(C(F)(F)F)cc2Cl)ccc1[N+](=O)[O-] | 1.01 | 1.01 | 1 | 1 | 0.996 | 1.04 | 1.07 | 0.917 | 1.02 | 1.02
CC1=NNC(=O)N(/N=C/c2cccnc2)C1 | 1.05 | 0.636 | 1.03 | 0.986 | 0.986 | 0.971 | 0.931 | 1.03 | 0.937 | 1.03
CCCCCCCCCCCCNC(=N)N | 0.00813 (active) | 1.05 | 0.94 | 0.902 | 0.847 (active) | 0.904 | 0.922 | 0.00569 (active) | 0.00141 (active) | 0.00501 (active)
Cc1c(COC(=O)[C@@H]2[C@H](/C=C(\Cl)C(F)(F)F)C2(C)C)cccc1-c1ccccc1 (racemic) | 0.977 | 0.975 | 0.983 | 0.977 | 0.995 | 1.01 | 0.949 | 0.893 | 1.01 | 1.07
COC(=O)N(C(=O)N1CO[C@@]2(C(=O)OC)Cc3cc(Cl)ccc3C2=N1)c1ccc(OC(F)(F)F)cc1 | 1 | 1.02 | 0.991 | 1.04 | 1.01 | 0.965 | 0.966 | 1 | 0.967 | 0.861
